# Source: PubChem
# Most compounds without a hit are left out; they make up all but 2.1% or so of the library.
# NSD2 HMT inh: blocks human histone methyltransferase NSD2; actives 0.54% (n = 310,000); inhibition, % at 12.5 µM; NSD2 peptide methylation, AlphaScreen, 120 min; O96028; in the data active = inhibition above about 50%
# AF4-AF9 inh: MLL-AF4/AF9 protein interaction inhibition | P42568 | AlphaScreen, biotin-AF4 peptide binding to FLAG-AF9 | inhibition, % at 10 µM | actives 0.47% (n = 350,000) | AID 651704;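 active = every replicate reaching a set inhibition limit, whatever the replicate mean, cut at about 25% in these data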;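 also: 0% = plate neutral control median and 100% = total signal loss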
# Target sequence (P42568 whole entry, looked up): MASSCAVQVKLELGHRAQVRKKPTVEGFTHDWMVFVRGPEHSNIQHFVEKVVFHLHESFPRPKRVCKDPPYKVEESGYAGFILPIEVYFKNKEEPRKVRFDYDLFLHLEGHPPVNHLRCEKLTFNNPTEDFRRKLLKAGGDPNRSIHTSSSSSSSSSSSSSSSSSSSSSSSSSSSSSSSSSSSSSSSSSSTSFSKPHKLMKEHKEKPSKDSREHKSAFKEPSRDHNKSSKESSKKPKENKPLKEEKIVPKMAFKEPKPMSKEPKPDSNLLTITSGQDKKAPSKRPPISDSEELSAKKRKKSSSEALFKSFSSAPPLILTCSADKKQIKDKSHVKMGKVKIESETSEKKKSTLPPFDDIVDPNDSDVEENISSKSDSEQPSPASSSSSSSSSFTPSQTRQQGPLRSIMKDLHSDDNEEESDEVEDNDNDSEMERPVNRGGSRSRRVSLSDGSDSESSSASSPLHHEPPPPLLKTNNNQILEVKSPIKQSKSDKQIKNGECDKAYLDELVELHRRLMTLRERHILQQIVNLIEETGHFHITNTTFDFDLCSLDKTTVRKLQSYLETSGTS
# PGC1a acetyl inh: modulators of PGC1a acetylation; U2OS PGC1a acetylation, AlphaScreen anti-acetyl-lysine; with virally co-expressed GCN5 acetyltransferase; AID 651687; inhibition, % at 15.6 µM; actives 0.17% (n = 350,000);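 active = every replicate shows inhibition of at least 40%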;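 also: 0% = neutral control wells and 100% = positive control wells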
# INS-1E GSIS act: primary screen for activators of insulin secretion dependent on glucose, INS-1E cells, GLuc reporter luminescence; INS-1E GLuc reporter insulin secretion, 2-3 h; activation, % at 16.6 µM; actives 0.61% (n = 370,000); AID 743287;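 active = lowest replicate activation of at least 40%, so every replicate reaches that level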;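 also: 0% = median of neutral control wells and 100% = median of IBMX positive control wells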
# HIV Env fusion: HIV envelope-mediated fusion inhibition; actives 1.1% (n = 360,000); inhibition, % at 12.3 µM; HeLa-JRFL Env/CEM21 cell fusion, luciferase;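 active = mean replicate inhibition score of at least 50 and every replicate individually at or above 50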;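 also: 0% = plate neutral controls and 100% = maraviroc near 300 nM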
# * hit, by the source's call; ? = inconclusive; . = no result given; [ ] = dose if it differs, or a comment.
SMILES,NSD2 HMT inh,AF4-AF9 inh,PGC1a acetyl inh,INS-1E GSIS act,HIV Env fusion
CN(C[C@H]1N[C@@H](CO)[C@@H]1c1ccc(C2=CCCC2)cc1)C(=O)c1cccc(F)c1,.,2.5,76.2*,8.7,.
O=C(Nc1ccccc1Cc1ccccc1)c1ccccc1NS(=O)(=O)c1ccc(Cl)s1,8.4,.,.,-23.5,67.4*
O=C(CN1CCN(S(=O)(=O)c2ccc(F)cc2)CC1)c1ccc(O)c(O)c1,.,-1.4,-2.8,2.4,-25.3
O=C(CN1CCOCC1)NCCc1ccccc1,-0.6,-5.8,-9.3,1.8,-14.0
COc1ccc(Br)cc1C(=O)Nc1cccc(C)c1,-1.9,.,-4.6,51.5*,.
COc1ccc(CN2CCNC(=O)C2CC(=O)NCCc2nc(C)c3c(n2)CCC3)cc1C (stereo not given),-2.2,4.3,7.5,-4.0,9.5
CCCCCC(=O)N1C[C@@H](n2cc(-c3ccc(F)cc3)nn2)[C@H](O)C[C@@H]1c1ccc(Cl)cc1,.,-5.3,14.6,-19.6,-15.7
CNS(=O)(=O)c1ccc(NC(=O)c2ccoc2C)cc1,-1.5,0.3,-1.5,5.8,9.1
COc1ccc(CNC(=O)CCS(=O)(=O)c2ccc3c(c2)NC(=O)CS3)cc1,-3.3,-5.3,3.4,144.6*,12.9
Cc1onc(-c2ccccc2)c1C(=O)OCc1nnc(-c2ccc([N+](=O)[O-])cc2)o1,8.0,7.0,2.9,-24.8,60.3*
C[C@@H]1CN([C@@H](C)CO)S(=O)(=O)c2ccc(Br)cc2O[C@@H]1CN(C)Cc1ccccn1,.,-1.3,-6.1,-0.1,-27.4
Cc1cccc(NC(=O)c2nc[nH]c2C(=O)NCCCCNC(=O)c2[nH]cnc2C(=O)Nc2cccc(C)c2)c1,.,-1.0,.,-6.4,69.9*
C=C[C@@H]1c2cccc(C)c2N(S(=O)(=O)c2ccc(C)cc2)[C@H](c2ccccc2)C1(C#N)S(=O)(=O)c1ccccc1 (stereo not given in full),.,0.8,-6.0,0.1,22.3
Cc1noc(-c2ccc(Cl)cc2)c1C(=O)O/N=C(\N)c1ccc(C(C)(C)C)cc1,-0.1,-0.9,.,.,-82.1
Cc1ccc(S(=O)(=O)N(C)C[C@H]2Oc3ccc(NC(=O)CCC(F)(F)F)cc3C(=O)N([C@H](C)CO)C[C@@H]2C)cc1,.,-1.4,48.4*,-7.1,7.3[16.7 µM]
CC[C@H](C)C1OC(=O)[C@@H](C)[C@@H](CC)NC(=O)[C@H](C)N(C)C(=O)C(C)(C)C(=O)C(C)NC(=O)[C@H](Cc2ccc(OC)cc2)N(C)C(=O)[C@H](C(C)C)N(C)C(=O)CNC(=O)[C@H](CC(C)C)N(C)C(=O)CNC1=O (stereo not given in full),.,.,74.1*,.,.
CCCNC(=O)[C@@H]1[C@@H](CO)[C@@H]2Cn3c(ccc(C4=CCCC4)c3=O)[C@@H]2N1CCC(F)(F)F,.,0.7,.,3.6,.
OCCN(CCO)c1ccc(C(c2ccc(Cl)cc2)c2ccc(N(CCO)CCO)cc2Cl)c(Cl)c1,12.8,6.4,-11.0,.,.
Cn1cc2ccc([N+](=O)[O-])cc2n1,28.8,.,4.6,-5.2,-3.2
Cc1nn(Cc2cccc(C(=O)Nc3ccn(Cc4c(F)c(F)cc(F)c4F)n3)c2)c(C)c1[N+](=O)[O-],-0.9,.,-24.8,-5.0,56.3*
COc1cc(/C=N/N2CCN(c3ccccc3)CC2)cc(OC)c1OC(C)=O,9.0,26.2*,2.5,-0.7,4.3
O=C(C1CC=CCC1)N1CCN(S(=O)(=O)c2ccc(F)cc2)CC1 (stereo not given),-3.5,-1.2,-11.6,0.4,-2.0
CSc1nc(Cl)cc(Nc2ccccc2N)n1,5.4,-5.8,-4.6,14.9,78.7*
O=S1(=O)CCO[C@H]2Cc3ccccc3[C@H]2N1Cc1cccc(F)c1,.,0.4,-8.3,-38.9,1.9
Cc1ccc(-n2ncc3c(N4CCCC(C)C4)ncnc32)c(C)c1 (stereo not given),.,-6.8,2.9,-16.9,-28.8
SMILES,NSD2 HMT inh,AF4-AF9 inh,PGC1a acetyl inh,INS-1E GSIS act,HIV Env fusion
Cc1cccc(C(=O)Oc2ccccc2C2C[C@]3(C)CC(=O)NC3N2C(=O)c2cccc(C)c2)c1 (stereo not given in full),3.5,.,15.3,.,47.9*
CCC(=O)Nc1sc2c(c1C(=O)N(C)C)CCCCC2,-2.3,.,-5.3,7.2,.
CCS(=O)(=O)c1nc(S(=O)(=O)c2ccc(C)cc2)c(N2CCC(O)CC2)s1,-0.7,1.3,-6.4,41.2*,6.6
NS(=O)(=O)c1ccc(NC(=O)c2ccc(S(=O)(=O)N3CCc4ccccc43)cc2)cc1,2.0,0.1,2.0,0.6,17.7
S=c1nc[nH]c2c1[nH]c1ccc(Cl)cc12,0.0,-18.4,-1.5,.,68.5*
Cc1cc(Nc2ccc(Cl)cc2)nc(NCc2ccccc2)n1,0.9,.,0.2,299.5*,71.0*
COc1ccc(C(=O)CSc2nnc(CNc3ccc(C)cc3C)o2)cc1,-1.1,.,-2.6,58.5*,?
CCc1ccc(OCC(=O)NNC(=O)C2CCC2)cc1,8.2,-7.7,.,8.3,63.8*
COCCNC(=O)C(=O)N/N=C/c1cccs1,1.4,-8.0,.,-46.3,-2.7
C[C@H]1CN([C@@H](C)CO)C(=O)Cc2cc(NC(=O)Nc3ccc(C(F)(F)F)cc3)ccc2O[C@H]1CN(C)Cc1ccc(C(=O)Nc2ccccc2N)cc1,.,-5.9,-15.7,2.2,28.5[16.7 µM]
COC(=O)C1=C(C)N(Cc2ccc(C(F)(F)F)cc2)C(=NCc2ccccc2)NC1c1cccc(F)c1 (stereo not given),.,4.7,.,671.2*,?
CCc1nc2c(OCc3ccc(C(F)(F)F)cc3)cccn2c1N(C)C(=O)c1ccc(OC)cc1,2.1,0.4,.,-41.6,21.1
CS(=O)(=O)c1ccc(C(=O)OCc2nnc(-c3ccccc3)o2)cc1[N+](=O)[O-],8.8,-0.8,.,70.6*,-273.2
OCCNc1nc(-c2ccccc2)c2cc(Cl)ccc2n1,.,-11.2,2.4,48.3*,-18.5
Cc1ccc(NC2=C/C(=N/S(=O)(=O)c3cccs3)c3ccccc3C2=O)cc1,33.6,4.5,.,.,73.7*
CCOC(=O)C1C(=O)OC(C)(C)C1C(CC)C(=O)c1ccccc1 (stereo not given),13.5,-0.6,.,3.8,-0.8
C/C=C/c1ccc(C2[C@@H]3CN(Cc4cccc(OC)c4)C[C@H]2N3)cc1 (stereo not given in full),.,.,-10.0,-18.5,.
C[C@@H]1CN([C@H](C)CO)S(=O)(=O)c2ccc(Br)cc2O[C@@H]1CN(C)Cc1ccc(-c2ccccc2)cc1,.,3.2,-0.4,-31.3,75.9*
CCOC(=O)c1cc(C(C)C)sc1NC(=O)COC(=O)CCS(=O)(=O)c1ccccc1,-2.0,-5.2,-10.5,.,.
COc1ccc(NC(=O)CSc2ccc(NC(C)=O)cc2)cc1S(=O)(=O)N1CCOCC1,-0.6,-0.6,-12.8,-14.8,6.8
C[C@H](CO)N1C[C@H](C)[C@H](CN(C)C(=O)Nc2ccc(C(F)(F)F)cc2)OCCCC[C@H](C)Oc2ccc(NS(=O)(=O)c3ccc(F)cc3)cc2C1=O,.,-2.6,6.9,19.8,58.8*[16.7 µM]
COCC1CCN(C(=O)c2cc(COc3cccc4cnccc34)on2)CC1,.,0.2,21.0,-25.4,15.1
Cc1ccc(S(=O)(=O)/N=C2/C=C(Sc3ncn[nH]3)C(=O)c3ccccc32)cc1,.,.,77.2*,.,.
CCCCCCCCCCCCCCCC[N+](C)(C)CC,.,-0.1,-0.3,298.0*,?
